# Laboratory results published in paper PMC11062922 (Nature Chemical Biology, 2023).
# Where two headings read alike, the source gives them in different places.
# Assays:
# [1] = test system: PRKAA2; settings: read-out: apparent Kd, n = 1
# [2] = test system: PRKD2; settings: read-out: apparent Kd, n = 1
# [3] = compound concentrations:100 nM and 1000 nM (sheet 'Lestaurtinib' of Supplementary Table 1),run:Lestaurtinib_02496_R2,Plate:MR013
# [4] = compound concentrations:100 nM and 1000 nM (sheet 'Lestaurtinib' of Supplementary Table 1),run:Lestaurtinib_02496_R3,Plate:MR013
# [5] = compound concentrations:100 nM and 1000 nM (sheet 'Lestaurtinib' of Supplementary Table 1),run:Lestaurtinib_02572_R1,Plate:MR015
# [6] = compound concentrations:100 nM and 1000 nM (sheet 'Lestaurtinib' of Supplementary Table 1),run:Lestaurtinib_02572_R2,Plate:MR015
# [7] = compound concentrations:100 nM and 1000 nM (sheet 'Lestaurtinib' of Supplementary Table 1),run:Lestaurtinib_02572_R3,Plate:MR015
# [8] = compound concentrations:100 nM and 1000 nM (sheet 'Lestaurtinib' of Supplementary Table 1),run:Lestaurtinib_02577_R3,Plate:MR016
# [9] = compound concentrations:100 nM and 1000 nM (sheet 'Lestaurtinib' of Supplementary Table 1),run:Lestaurtinib_02584_R1,Plate:MR017
# [10] = compound concentrations:100 nM and 1000 nM (sheet 'Lestaurtinib' of Supplementary Table 1),run:Lestaurtinib_02584_R3,Plate:MR017
# [11] = compound concentrations:100 nM and 1000 nM (sheet 'Lestaurtinib' of Supplementary Table 1),run:Lestaurtinib_02601_R2,Plate:MR018
# [12] = compound concentrations:100 nM and 1000 nM (sheet 'Lestaurtinib' of Supplementary Table 1),run:Lestaurtinib_02624_R1,Plate:MR020
# [13] = compound concentrations:100 nM and 1000 nM (sheet 'Lestaurtinib' of Supplementary Table 1),run:Lestaurtinib_02624_R3,Plate:MR020
# [14] = compound concentrations:100 nM and 1000 nM (sheet 'Lestaurtinib' of Supplementary Table 1),run:Lestaurtinib_02724_R2,Plate:MR021
# [15] = compound concentrations:100 nM and 1000 nM (sheet 'Lestaurtinib' of Supplementary Table 1),run:Lestaurtinib_02724_R3,Plate:MR021
substance,measurement,setting,value
Lestaurtinib,potency estimated from few doses,[1]; [3],598 nM
same,potency estimated from few doses,[1]; [4],785 nM
same,potency estimated from few doses,[1]; [5],617 nM
same,potency estimated from few doses,[1]; [6],1330 nM
same,potency estimated from few doses,[1]; [7],1400 nM
same,potency estimated from few doses,"[1]; compound concentrations:100 nM and 1000 nM (sheet 'Lestaurtinib' of Supplementary Table 1),run:Lestaurtinib_02577_R2,Plate:MR016",1210 nM
same,potency estimated from few doses,[1]; [8],924 nM
same,potency estimated from few doses,[1]; [9],1410 nM
same,potency estimated from few doses,[1]; [10],1530 nM
same,potency estimated from few doses,"[1]; compound concentrations:100 nM and 1000 nM (sheet 'Lestaurtinib' of Supplementary Table 1),run:Lestaurtinib_02601_R1,Plate:MR018",805 nM
same,potency estimated from few doses,[1]; [11],710 nM
same,potency estimated from few doses,"[1]; compound concentrations:100 nM and 1000 nM (sheet 'Lestaurtinib' of Supplementary Table 1),run:Lestaurtinib_02606_R2,Plate:MR019",749 nM
same,potency estimated from few doses,"[1]; compound concentrations:100 nM and 1000 nM (sheet 'Lestaurtinib' of Supplementary Table 1),run:Lestaurtinib_02606_R3,Plate:MR019",736 nM
same,potency estimated from few doses,[1]; [12],849 nM
same,potency estimated from few doses,"[1]; compound concentrations:100 nM and 1000 nM (sheet 'Lestaurtinib' of Supplementary Table 1),run:Lestaurtinib_02624_R2,Plate:MR020",711 nM
same,potency estimated from few doses,[1]; [13],877 nM
same,potency estimated from few doses,[1]; [14],803 nM
same,potency estimated from few doses,[1]; [15],946 nM
same,potency estimated from few doses,"[1]; compound concentrations:100 nM and 1000 nM (sheet 'Lestaurtinib' of Supplementary Table 1),run:Lestaurtinib_02748_R1,Plate:MR024",752 nM
same,potency estimated from few doses,"[1]; compound concentrations:100 nM and 1000 nM (sheet 'Lestaurtinib' of Supplementary Table 1),run:Lestaurtinib_02748_R3,Plate:MR024",559 nM
same,potency estimated from few doses,"[1]; compound concentrations:100 nM and 1000 nM (sheet 'Lestaurtinib' of Supplementary Table 1),run:Lestaurtinib_02752_R2,Plate:MR025",851 nM
same,potency estimated from few doses,"[1]; compound concentrations:100 nM and 1000 nM (sheet 'Lestaurtinib' of Supplementary Table 1),run:Lestaurtinib_02752_R3,Plate:MR025",786 nM
same,potency estimated from few doses,"[1]; compound concentrations:100 nM and 1000 nM (sheet 'Lestaurtinib' of Supplementary Table 1),run:Lestaurtinib_02765_R1,Plate:MR026",911 nM
same,potency estimated from few doses,"[1]; compound concentrations:100 nM and 1000 nM (sheet 'Lestaurtinib' of Supplementary Table 1),run:Lestaurtinib_02765_R2,Plate:MR026",741 nM
same,potency estimated from few doses,"[1]; compound concentrations:100 nM and 1000 nM (sheet 'Lestaurtinib' of Supplementary Table 1),run:Lestaurtinib_02766_R1,Plate:MR027",782 nM
same,potency estimated from few doses,"[1]; compound concentrations:100 nM and 1000 nM (sheet 'Lestaurtinib' of Supplementary Table 1),run:Lestaurtinib_02766_R2,Plate:MR027",96.4 nM
same,potency estimated from few doses,"[1]; compound concentrations:100 nM and 1000 nM (sheet 'Lestaurtinib' of Supplementary Table 1),run:Lestaurtinib_02766_R3,Plate:MR027",669 nM
same,potency estimated from few doses,"[1]; compound concentrations:100 nM and 1000 nM (sheet 'Lestaurtinib' of Supplementary Table 1),run:Lestaurtinib_02768_R3,Plate:MR028",518 nM
same,potency estimated from few doses,"[1]; compound concentrations:100 nM and 1000 nM (sheet 'Lestaurtinib' of Supplementary Table 1),run:Lestaurtinib_02795_R2,Plate:MR022",783 nM
same,potency estimated from few doses,"[1]; compound concentrations:100 nM and 1000 nM (sheet 'Lestaurtinib' of Supplementary Table 1),run:Lestaurtinib_02795_R3,Plate:MR022",860 nM
same,potency estimated from few doses,"[1]; compound concentrations:100 nM and 1000 nM (sheet 'Lestaurtinib' of Supplementary Table 1),run:Lestaurtinib_02802_R1,Plate:MR029",713 nM
same,potency estimated from few doses,"[1]; compound concentrations:100 nM and 1000 nM (sheet 'Lestaurtinib' of Supplementary Table 1),run:Lestaurtinib_02802_R2,Plate:MR029",472 nM
same,potency estimated from few doses,"[1]; compound concentrations:100 nM and 1000 nM (sheet 'Lestaurtinib' of Supplementary Table 1),run:Lestaurtinib_02802_R3,Plate:MR029",74.9 nM
same,potency estimated from few doses,"[1]; compound concentrations:100 nM and 1000 nM (sheet 'Lestaurtinib' of Supplementary Table 1),run:Lestaurtinib_02896_R2,Plate:MR030",1800 nM
same,potency estimated from few doses,"[1]; compound concentrations:100 nM and 1000 nM (sheet 'Lestaurtinib' of Supplementary Table 1),run:Lestaurtinib_02896_R3,Plate:MR030",761 nM
same,potency estimated from few doses,"[1]; compound concentrations:100 nM and 1000 nM (sheet 'Lestaurtinib' of Supplementary Table 1),run:Lestaurtinib_03172_R1,Plate:MR031",796 nM
same,potency estimated from few doses,"[1]; compound concentrations:100 nM and 1000 nM (sheet 'Lestaurtinib' of Supplementary Table 1),run:Lestaurtinib_03172_R2,Plate:MR031",564 nM
same,potency estimated from few doses,"[1]; compound concentrations:100 nM and 1000 nM (sheet 'Lestaurtinib' of Supplementary Table 1),run:Lestaurtinib_03172_R3,Plate:MR031",696 nM
same,potency estimated from few doses,"[1]; compound concentrations:100 nM and 1000 nM (sheet 'Lestaurtinib' of Supplementary Table 1),run:Lestaurtinib_03252_R1,Plate:MR032",1210 nM
same,potency estimated from few doses,"[1]; compound concentrations:100 nM and 1000 nM (sheet 'Lestaurtinib' of Supplementary Table 1),run:Lestaurtinib_03252_R2,Plate:MR032",26.1 nM
same,potency estimated from few doses,"[2]; compound concentrations:100 nM and 1000 nM (sheet 'Lestaurtinib' of Supplementary Table 1),run:Lestaurtinib_02339_R1,Plate:MR001",41.6 nM
same,potency estimated from few doses,"[2]; compound concentrations:100 nM and 1000 nM (sheet 'Lestaurtinib' of Supplementary Table 1),run:Lestaurtinib_02339_R3,Plate:MR001",39.3 nM
same,potency estimated from few doses,"[2]; compound concentrations:100 nM and 1000 nM (sheet 'Lestaurtinib' of Supplementary Table 1),run:Lestaurtinib_02364_R3,Plate:MR002",45.4 nM
same,potency estimated from few doses,"[2]; compound concentrations:100 nM and 1000 nM (sheet 'Lestaurtinib' of Supplementary Table 1),run:Lestaurtinib_02367_R2,Plate:MR003",43.5 nM
same,potency estimated from few doses,"[2]; compound concentrations:100 nM and 1000 nM (sheet 'Lestaurtinib' of Supplementary Table 1),run:Lestaurtinib_02367_R3,Plate:MR003",44.3 nM
same,potency estimated from few doses,"[2]; compound concentrations:100 nM and 1000 nM (sheet 'Lestaurtinib' of Supplementary Table 1),run:Lestaurtinib_02381_R1,Plate:MR004",50.1 nM
same,potency estimated from few doses,"[2]; compound concentrations:100 nM and 1000 nM (sheet 'Lestaurtinib' of Supplementary Table 1),run:Lestaurtinib_02381_R2,Plate:MR004",54.4 nM
same,potency estimated from few doses,"[2]; compound concentrations:100 nM and 1000 nM (sheet 'Lestaurtinib' of Supplementary Table 1),run:Lestaurtinib_02381_R3,Plate:MR004",41.5 nM
same,potency estimated from few doses,"[2]; compound concentrations:100 nM and 1000 nM (sheet 'Lestaurtinib' of Supplementary Table 1),run:Lestaurtinib_02407_R2,Plate:MR005",51.1 nM
same,potency estimated from few doses,"[2]; compound concentrations:100 nM and 1000 nM (sheet 'Lestaurtinib' of Supplementary Table 1),run:Lestaurtinib_02407_R3,Plate:MR005",45.8 nM
same,potency estimated from few doses,"[2]; compound concentrations:100 nM and 1000 nM (sheet 'Lestaurtinib' of Supplementary Table 1),run:Lestaurtinib_02422_R1,Plate:MR006",40.9 nM
same,potency estimated from few doses,"[2]; compound concentrations:100 nM and 1000 nM (sheet 'Lestaurtinib' of Supplementary Table 1),run:Lestaurtinib_02422_R2,Plate:MR006",24 nM
same,potency estimated from few doses,"[2]; compound concentrations:100 nM and 1000 nM (sheet 'Lestaurtinib' of Supplementary Table 1),run:Lestaurtinib_02422_R3,Plate:MR006",41 nM
same,potency estimated from few doses,"[2]; compound concentrations:100 nM and 1000 nM (sheet 'Lestaurtinib' of Supplementary Table 1),run:Lestaurtinib_02437_R1,Plate:MR007",45.2 nM
same,potency estimated from few doses,"[2]; compound concentrations:100 nM and 1000 nM (sheet 'Lestaurtinib' of Supplementary Table 1),run:Lestaurtinib_02437_R2,Plate:MR007",74.6 nM
same,potency estimated from few doses,"[2]; compound concentrations:100 nM and 1000 nM (sheet 'Lestaurtinib' of Supplementary Table 1),run:Lestaurtinib_02437_R3,Plate:MR007",3.14 nM
same,potency estimated from few doses,"[2]; compound concentrations:100 nM and 1000 nM (sheet 'Lestaurtinib' of Supplementary Table 1),run:Lestaurtinib_02438_R1,Plate:MR008",45.4 nM
same,potency estimated from few doses,"[2]; compound concentrations:100 nM and 1000 nM (sheet 'Lestaurtinib' of Supplementary Table 1),run:Lestaurtinib_02438_R2,Plate:MR008",51 nM
same,potency estimated from few doses,"[2]; compound concentrations:100 nM and 1000 nM (sheet 'Lestaurtinib' of Supplementary Table 1),run:Lestaurtinib_02438_R3,Plate:MR008",31.7 nM
same,potency estimated from few doses,"[2]; compound concentrations:100 nM and 1000 nM (sheet 'Lestaurtinib' of Supplementary Table 1),run:Lestaurtinib_02443_R2,Plate:MR009",43.2 nM
same,potency estimated from few doses,"[2]; compound concentrations:100 nM and 1000 nM (sheet 'Lestaurtinib' of Supplementary Table 1),run:Lestaurtinib_02473_R3,Plate:MR010",38.9 nM
same,potency estimated from few doses,"[2]; compound concentrations:100 nM and 1000 nM (sheet 'Lestaurtinib' of Supplementary Table 1),run:Lestaurtinib_02482_R2,Plate:MR011",50.4 nM
same,potency estimated from few doses,"[2]; compound concentrations:100 nM and 1000 nM (sheet 'Lestaurtinib' of Supplementary Table 1),run:Lestaurtinib_02482_R3,Plate:MR011",42.2 nM
same,potency estimated from few doses,"[2]; compound concentrations:100 nM and 1000 nM (sheet 'Lestaurtinib' of Supplementary Table 1),run:Lestaurtinib_02487_R2,Plate:MR012",40.1 nM
same,potency estimated from few doses,"[2]; compound concentrations:100 nM and 1000 nM (sheet 'Lestaurtinib' of Supplementary Table 1),run:Lestaurtinib_02487_R3,Plate:MR012",67.4 nM
same,potency estimated from few doses,"[2]; compound concentrations:100 nM and 1000 nM (sheet 'Lestaurtinib' of Supplementary Table 1),run:Lestaurtinib_02496_R1,Plate:MR013",47.4 nM
same,potency estimated from few doses,[2]; [3],58.1 nM
same,potency estimated from few doses,[2]; [4],50.5 nM
same,potency estimated from few doses,"[2]; compound concentrations:100 nM and 1000 nM (sheet 'Lestaurtinib' of Supplementary Table 1),run:Lestaurtinib_02566_R1,Plate:MR014",67.2 nM
same,potency estimated from few doses,"[2]; compound concentrations:100 nM and 1000 nM (sheet 'Lestaurtinib' of Supplementary Table 1),run:Lestaurtinib_02566_R2,Plate:MR014",39.4 nM
same,potency estimated from few doses,"[2]; compound concentrations:100 nM and 1000 nM (sheet 'Lestaurtinib' of Supplementary Table 1),run:Lestaurtinib_02566_R3,Plate:MR014",46.5 nM
same,potency estimated from few doses,[2]; [5],38.1 nM
same,potency estimated from few doses,[2]; [6],52 nM
same,potency estimated from few doses,[2]; [7],82.5 nM
same,potency estimated from few doses,[2]; [8],35.8 nM
same,potency estimated from few doses,[2]; [9],50.7 nM
same,potency estimated from few doses,[2]; [10],33 nM
same,potency estimated from few doses,[2]; [11],54.7 nM
same,potency estimated from few doses,"[2]; compound concentrations:100 nM and 1000 nM (sheet 'Lestaurtinib' of Supplementary Table 1),run:Lestaurtinib_02601_R3,Plate:MR018",50.7 nM
same,potency estimated from few doses,"[2]; compound concentrations:100 nM and 1000 nM (sheet 'Lestaurtinib' of Supplementary Table 1),run:Lestaurtinib_02606_R1,Plate:MR019",41.7 nM
same,potency estimated from few doses,[2]; [12],52.8 nM
same,potency estimated from few doses,[2]; [13],37.9 nM
same,potency estimated from few doses,"[2]; compound concentrations:100 nM and 1000 nM (sheet 'Lestaurtinib' of Supplementary Table 1),run:Lestaurtinib_02724_R1,Plate:MR021",39.4 nM
same,potency estimated from few doses,[2]; [14],50.8 nM
same,potency estimated from few doses,[2]; [15],44.7 nM
